The values below come from ChEMBL document CHEMBL3988442, “University of Dundee, Small-Polar-MMV Screening Library” (2021).

Hit rate of the full screen: of about 48,000 compounds, about 13,000 (27%) showed an effect of 50% or more. Some of the results follow.

The subject of the assay is Wolbachia pipientis. Briefly: Anti-Wolbachia Cell-Based Screen. Format: functional. Also on record: scale not given: in the data most compounds retested in dose-response had high values. Particulars: 5 µM.
For the molecule `COc1ccc(OC)c(C2C3=C(COC3=O)Nc3[nH]nc(C)c32)c1` (centres undefined), the “Percent Effect” value is given as 5.984%.
Take `CC(C)S(=O)(=O)NCC1CCCN(C(=O)c2ccc3c(c2)OCCO3)C1` (centres undefined): the “Percent Effect” value was -10.13%.
Consider `Cc1ccc(NC2(C(=O)NC(C)c3ncn[nH]3)CCCC2)cc1` (centres undefined), for which the “Percent Effect” value is 4.641%.
On to `CC(C)C(=O)N1CCC(C2C(=O)Nc3ccccc32)CC1` (centres undefined), for which the “Percent Effect” value is -15.74%.
Turning to `COc1ccnc(NC2CCN(CC(=O)Nc3ccccc3)CC2)n1`, the “Percent Effect” value was -1.982%.
On to `CCc1nc(N)sc1C(=O)N1CCC(c2cc(O)nc(C)n2)CC1`, for which the “Percent Effect” value amounted to -4.912%.
As for `CN(C)C(=O)N1CC[C@]2(O)CCN(C(=O)c3ccc(C#N)nc3)C[C@@H]2C1`, the figure is 0.1052%; as for `COCC[C@]1(O)CCN(C(=O)c2cnn(C)c2)C[C@H]1C`, -13.07%.
In the case of `Fc1ccc(Cc2cccc(C3CCN(C4CCOCC4)CC3)n2)cc1` it was 122.8%; in that of `Cc1nc(Cc2ccc(F)cc2)cc(C2COCCN2)n1.Cl` (centres undefined), 104.2%; in that of `CC(C)OCCn1nnnc1Cc1ccc(Br)cc1`, -13.25%.
As for `O=C(Nc1ccccc1)c1ccc(NCc2ccccc2CO)nn1`, the figure is -18.51%; as for `Cc1oncc1C(=O)N1CCC(O)(CN2CCOCC2)C(C)(C)C1` (centres undefined), 29.5%.
As for `Cc1nonc1CC(=O)N1CCC2(CCCN(C3CCOCC3)C2=O)C1` (centres undefined), the “Percent Effect” value is 111.8%.
In the case of `Cc1ncsc1CN(C)C(=O)CC1CCOc2ccccc21` (centres undefined) it was 5.103%.
Turning to `CCc1ccc2nc(C)cc(C(=O)N[C@@H]3CCCNC3)c2c1`, the “Percent Effect” value is on record as -27.02%.
As for `COc1ccc2[nH]c(C[C@@H]3C[C@@H](C(C)C)[C@H](CN(C)C)C=C3C)nc2c1`, the figure is -3.029%; as for `O=C(c1ccc2c(c1)OCO2)N1CCCC(n2cccn2)C1` (centres undefined), 4.266%.
As for `CC1(c2ccccc2)CCC(=O)N(CCCN2CCOCC2)C1` (centres undefined), the figure is 6.196%; as for `CN1CCCC(c2cccc(CCC(N)=O)n2)C1` (centres undefined), 113.5%; as for `C[C@@H]1CN(CCC(=O)N(C)Cc2ccccc2)CC[C@@]1(O)C1CCC1`, 22.93%.
For `CN(CCCn1cnc2c(N)ncnc21)Cc1ccccc1`, the “Percent Effect” value turned out to be 86.6%.
Turning to `O=C(NCCC1Cc2ccccc2C1)N1CCCC(O)C1` (centres undefined), the “Percent Effect” value came out at -12.54%.
As for `CCCOCCn1ncc(N2CCCC2)cc1=O`, the figure is 0.2704%; as for `CN1C[C@@H](n2cnc(-c3ccccc3)c2-c2ncc[nH]2)C[C@H]1C(=O)O`, -3.61%.
As for `CCOC(=O)CNc1nc(C(C)(C)C)nc2c1cnn2C`, the figure is 2.145%.
For the molecule `CC(C)(CO)CNC(=O)c1ccnn1-c1ccc2ccccn12`, the “Percent Effect” value is on record as -11.35%.
In the case of `CS(=O)(=O)c1cc(Cl)cnc1C1CCCN(C(=O)C2CCOCC2)C1` (centres undefined) it was 120.4%; in that of `Cc1cc(C)n(CC2CN(CC(=O)NC3CCCCC3)CCO2)n1` (centres undefined), 116.8%; in that of `CNC(=O)[C@@H]1C[C@@H](N)CN1Cc1cc2cc(C)cc(C)c2[nH]c1=O`, 3.33%.
For the molecule `COc1ccc(NC(=O)C2CC2)cc1OCc1cccnc1`, the “Percent Effect” value was -2.646%.
As to `O=C(O)c1csc(S(=O)(=O)N2CCCc3cc(OC(F)F)ccc32)c1`, the “Percent Effect” value is -5.134%.
As to `CCN(CC)c1ccc(NS(=O)(=O)c2cccnc2)cn1`, the “Percent Effect” value was 2.803%.
As for `CCc1n[nH]c(C2CN(C(=O)c3cnc(C)s3)CCO2)n1` (centres undefined), the “Percent Effect” value amounted to 1.148%.
On to `Cc1csc2c(=O)n3c(nc12)CCN(C(=O)c1cccnc1)CC3`, for which the “Percent Effect” value was found to be -6.131%.
As to `Cc1cc(C(=O)N2CCCC(Cn3cc(C4CC4)nn3)C2)nc(C)n1` (centres undefined), the “Percent Effect” value is -17.66%.
As for `Cc1noc(CN2CCN(C(=O)c3ccccn3)CC2)n1`, the figure is -3.094%; as for `CSc1ccc(C)c(C(=O)N2CCCC(n3cncn3)C2)c1` (centres undefined), 94.98%.
In the case of `COCc1ncc(CN2CCC(Oc3ccccc3OC)CC2)cn1` it was 3.684%.
In the case of `CC(C)NC(=O)CN(C)C(=O)c1csc(Cc2ccccc2F)n1` it was 122.3%.
Turning to `O=C(O)C(F)(F)F.O=C(c1ccncc1)N1CC[C@H]2[C@H]1CCN2S(=O)(=O)C1CC1`, the “Percent Effect” value was -0.5443%.
In the case of `O=C(O)Cn1ccc(=O)c2ccccc21`, the “Percent Effect” value was found to be 101.5%.
Regarding `CN(CC(=O)N1CC(C)(C)[C@](O)(C2CC2)C1)Cc1ccncc1`, the “Percent Effect” value is on record as -13.6%.
Turning to `O=C(CN1CCC(c2ccnn2CCO)CC1)NCc1cccs1`, the “Percent Effect” value is reported as -0.7289%.
`Cl.c1cc(CNCc2ccnc(N3CCCC3)c2)c2c(c1)OCCO2`: the “Percent Effect” value is on record as 3.03%.
In the case of `CNC(=O)c1cnc2n1CCN(C(=O)Cc1ccccn1)C2`, the “Percent Effect” value is recorded as -2.51%.
Regarding `CC(C)c1nc(C2CCCN(C(=O)Cc3cccnc3)C2)no1` (centres undefined), the “Percent Effect” value is on record as -1.83%.
Take `CN(C)CCNC(=O)CNC(=O)N1CCc2c([nH]c3ccc(Cl)cc23)C1`: the “Percent Effect” value is reported as 31.1%.
Consider `O=C(Cc1cccc(F)c1)N1CCc2ncnc(NC3CCC3)c2CC1`, for which the “Percent Effect” value came to 110%.
On to `Cn1cc(C2CC(=O)NC23CCN(Cc2ccncc2)CC3)cn1.O=C(O)C(F)(F)F.O=C(O)C(F)(F)F` (centres undefined), for which the “Percent Effect” value was found to be 100.3%.
In the case of `Cc1cnc(C(=O)N2CCN(C(=O)CC(C)C)[C@@H]3CS(=O)(=O)C[C@@H]32)cn1` it was -11.52%; in that of `Cn1cc(CN2CC[C@@H]3[C@@H](CCC(=O)N3CCc3ccccc3)C2)cn1`, -6.541%.
For `Cc1cc(C(N)=O)ccc1NC(=O)c1nc(N2CCCC2)ncc1Cl`, the “Percent Effect” value was -12.29%.
As to `COCCCNC(=O)CN(C)C(=O)c1cc(C)ccc1O`, the “Percent Effect” value is -8.655%.
As for `CC(O)C1CCN(Cc2cnc3c(-c4ccccc4)cnn3c2)CC1` (centres undefined), the figure is 2.9%; as for `COCC(=O)NCCc1nc(N(C)C)ncc1-c1ccncc1`, 144%.
In the case of `O=C(CCC(=O)c1cccs1)NC1(C(=O)NCC2CC2)CCCC1` it was 1.426%.
As for `COc1ccccc1[C@@H]1CN(C(=O)c2csc(C)n2)C[C@H]1C(=O)O`, the “Percent Effect” value was -8.955%.
As for `CCN1C(=O)CC(c2cnn(C)c2)C12CCN(C(=O)C1CC=CC1)CC2` (centres undefined), the figure is -6.196%; as for `Cc1ccc(CS(=O)(=O)NCc2ccco2)cc1`, 3.7%.
As for `CCOC(=O)NCc1nn(CCN2CCCC2)c(=O)c2ccccc12`, the figure is 108%.
Turning to `Cc1ccc(C(=O)NCCn2nc(-n3cncn3)ccc2=O)c(C)c1`, the “Percent Effect” value is recorded as 115.4%.
Regarding `CS(=O)(=O)Cc1ccc(C(=O)NCC2Cc3ccccc3O2)cc1` (centres undefined), the “Percent Effect” value was -4.65%.
`O=S(=O)(CCC1CCCO1)NCc1ncc(-c2ccccc2)o1` (centres undefined): the “Percent Effect” value was determined as -10.29%.
